# Screens deposited in PubChem BioAssay by National Center for Advancing Translational Sciences (NCATS).
# Compounds with a hit are over-represented: about 3.8% of the library has one in this group of screens.
# mIDH1 inhibitor – qHTS for Inhibitors of mutant isocitrate dehydrogenase 1 (IDH1): qHTS; Isocitrate dehydrogenase [NADP] cytoplasmic (Homo sapiens), O75874; IDH1-R132H enzyme, NADPH consumption, diaphorase/resazurin fluorescence; Potency, µM (top dose mostly 76.6 µM), for the others: at the highest dose activity change, negative = inhibition, hits mostly inhibitors; 390,000 tested, 0.093% active; AID 602179, 2012; also: potency is read from the fitted curve at half-maximal effect; % is scaled to controls: 0 for no effect and ±100 for the full control effect; nearly all actives have a fitted effect of over 65% in size
# Target sequence (O75874 whole entry R132H, stated change not applied): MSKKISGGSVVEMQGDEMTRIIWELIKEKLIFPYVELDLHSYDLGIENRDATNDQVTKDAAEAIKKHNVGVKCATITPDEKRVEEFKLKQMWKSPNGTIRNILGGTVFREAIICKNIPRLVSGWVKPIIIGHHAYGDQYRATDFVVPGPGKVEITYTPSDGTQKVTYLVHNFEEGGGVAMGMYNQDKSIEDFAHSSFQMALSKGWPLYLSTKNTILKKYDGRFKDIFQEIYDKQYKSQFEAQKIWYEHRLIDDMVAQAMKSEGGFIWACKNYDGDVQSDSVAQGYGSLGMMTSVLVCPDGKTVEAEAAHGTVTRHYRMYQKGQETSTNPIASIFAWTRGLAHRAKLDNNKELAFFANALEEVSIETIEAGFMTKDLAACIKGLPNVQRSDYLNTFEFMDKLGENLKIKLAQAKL
#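 IDH1-R132H (0.5 ug/mL) preincubated 30 min with compound, then NADPH (0.016 mM) and alpha-KG (2 mM) added; 80 min at RT, pH 7.5. Remaining NADPH coupled via diaphorase/resazurin to fluorescence (540/590 nm); concentration-response curves normalized to no-enzyme control.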
# Nrf2 activator – qHTS of Nrf2 Activators. 410,000 tested, 0.31% active. AREc32 ARE-luciferase reporter (MCF7-derived line), luminescence, 24 h. Potency, µM (series often up to 46.1 µM), for the others: at the top dose activation, actives largely listed as activators. AID 624171, 2012; also: potency is read from the fitted curve at half-maximal effect; % of control where 0% means no effect; nearly all actives have a fitted effect of over 65% in size
#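 ARE activation measured as luciferase luminescence (Steady-Glo, 30 min RT) in AREc32_Fluc cells after 24 hr compound exposure at 37 deg C, 5% CO2; cells seeded overnight at 1000/well in OPTI-MEM, 5% FBS.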
# Nrf2 inh – Nrf2 qHTS screen for inhibitors; 360,000 tested, 2.1% active; A549 ARE-Fluc reporter, luciferase luminescence, 18-24 h; Potency, µM (series often up to 46 µM), for inactives: at the highest dose activity change, negative = inhibition, most hits filed as inhibitors; also: potency is read from the fitted curve at half-maximal effect; % is scaled to controls: 0 for no effect and ±100 for the full control effect; nearly all actives have a fitted effect of over 60% in size
#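 Reporter: ARE-Fluc in A549. Exposure: 18-24 h, 37 °C, 5% CO2, 5% FBS OPTI-MEM. Readouts: fluorescent cytotoxicity (CellTiter-Fluor), then luminescent Nrf2 signal after BugLite.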
# ELG1 DNA repair – qHTS screen for small molecules that inhibit ELG1-dependent DNA repair in human embryonic kidney (HEK293T) cells expressing luciferase-tagged ELG1; HEK293T ELG1-luciferase reporter, luminescence, 16 h; DNA damage induced by 5-fluorouridine; Potency, µM (highest dose often 46.1 µM), for the others: top-dose activity change, negative = inhibition, most hits filed as inhibitors; 330,000 tested, 2.3% active; AID 504467, 2011; also: potency is read from the fitted curve at half-maximal effect; % is scaled to controls: 0 for no effect and ±100 for the full control effect; nearly all actives have a fitted effect of over 55% in size
#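 Step one: seed 2,000 cells per well. Step two: pin-transfer compound or DMSO alongside 5-fluorouridine. Step three: incubate 16 hr, 37 °C, 5% CO2. Step four: add ONE-Glo, wait 30 min, read luminescence.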
# A549 viability – Nrf2 qHTS screen for inhibitors: counterscreen for cytotoxicity. A549 ARE-Fluc cells, CellTiter-Fluor viability, 18-24 h. Potency, µM (highest dose often 46 µM), for inactives: top-dose activity change, negative = cytotoxicity, actives largely listed as inhibitors. 390,000 tested, 0.16% active; also: potency is read from the fitted curve at half-maximal effect; % is scaled to controls: 0 for no effect and ±100 for the full control effect
#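 A549 ARE-Fluc cells in 5% FBS OPTI-MEM, 5000 cells/well, rested 2 h then exposed to compounds in concentration-response for 18-24 h at 37 °C. Viability by CellTiter-Fluor fluorescence (Ex 405/Em 525) after 30 min; luciferase luminescence (BugLite, 15 min, RT) read afterwards.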
# IDH1 autofl – qHTS for Inhibitors of mutant isocitrate dehydrogenase 1 (IDH1): Cherrypicks Autofluorescence Interference; shares compounds with mIDH1 inhibitor; Resorufin detection reagent fluorescence interference, cell-free; inhibition of signal, % at 51.2 µM; 750 tested, under 10 active; AID 623980, 2012;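 also: 0% = wells with normal resorufin and full inhibition = wells lacking resorufin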
# WT IDH1 inh – qHTS for Inhibitors of mutant isocitrate dehydrogenase 1 (IDH1): Cherrypicks in WT IDH1; shares compounds with mIDH1 inhibitor; WT IDH1 enzyme, NADPH diaphorase/resazurin fluorescence; Potency, µM (titrated, usually from 115 µM), for inactives: at the top dose activity change, negative = inhibition, most hits filed as inhibitors; 750 tested, 9% active;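 also: potency is read from the fitted curve at half-maximal effect; 0% = full WT IDH1 enzyme control and full inhibition = no enzyme wells; nearly all actives have a fitted effect of over 55% in size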
# Target sequence (O75874 whole entry, looked up): as the sequence (O75874 whole entry R132H, stated change not applied) above, with H132R counted along it
# IDH1 R132H conf – qHTS for Inhibitors of mutant isocitrate dehydrogenase 1 (IDH1): Confirmation of Cherrypicks; AID 624002, 2012; shares compounds with mIDH1 inhibitor; IDH1 R132H enzyme, NADPH diaphorase/resazurin fluorescence; 750 tested, 83% active; Potency, µM (series often up to 76.6 µM), for inactives: at the highest dose activity change, negative = inhibition, actives largely listed as inhibitors; also: potency is read from the fitted curve at half-maximal effect; nearly all actives have a fitted effect of over 50% in size
# The depositor's hits bear a star; ? = inconclusive; / = not tested or not shown; [ ] = another dose, or the depositor's remark. Calls follow the shape of the dose curve; as a rule, active = well fitted curve in the direction sought with a large enough effect; inconclusive = small, poorly fitted or top-dose-only effect, or another doubt; inactive = no such curve, though single readings can be large; an effect the other way counts as inactive or inconclusive.
SMILES,mIDH1 inhibitor,Nrf2 activator,Nrf2 inh,ELG1 DNA repair,A549 viability,IDH1 autofl,WT IDH1 inh,IDH1 R132H conf
COc1ccccc1N(C(=O)c1snc(C(N)=O)c1N)C(C(=O)NCc1ccccc1)c1ccc(O)cc1 (stereo not drawn),58µM*,0%,3%,-1%,-3%,6,-2%,22µM*
Cc1cccc(N2CCN(S(=O)(=O)c3ccc4c(c3)C(C(C)C)C(=O)N4)CC2)c1C (stereo not drawn),40µM*,0%,13µM*,/,-2%,3,6%,22µM*
CCc1cc(C(=O)c2ccc(OC)cc2)c(NC(=O)CN2CCCC2)s1,46µM*,7%,-1%,?,-1%,-1,0%,16µM*
Cc1ccccc1N(C(=O)c1snc(C(N)=O)c1N)C(C(=O)NC1CCCC1)c1ccco1 (stereo not drawn),?,0%,?,-5%,-6%,2,13%,40µM*
O=C(NC1CCCCC1)C(c1ccccc1)N(Cc1ccco1)C(=O)Cn1cnc2ccccc21 (stereo not drawn),12µM*,6%,-9%,-11%,-14%,-2,-8%,6.3µM*
COc1ccc(CCNC(=O)Cn2c(=O)n(-c3cc(OC)c(OC)c(OC)c3)c(=O)c3ccccc32)cc1OC,-7%,0%,1%[9.27 µM],/,-11%,/,/,/
CCOC(=O)c1ccc(N2C(=O)c3n[nH]c(-c4ccco4)c3C2c2ccc(OC)cc2OC)cc1 (stereo not drawn),?,-2%,?,/,-19%,1,-1%,?
Cc1ccc(C(C(=O)NC2CCCC2)N(Cc2ccc(F)cc2)C(=O)c2snc(C(N)=O)c2N)o1 (stereo not drawn),?,4%,?,-6%,-9%,-12,11%,?
Cc1ccc(Cl)cc1NS(=O)(=O)c1cc2c3c(c1)CC(=O)N3CCC2,?,1%,/,/,1%,/,/,/
CCOc1cc(/C=C(/NC(C)=O)C(=O)O)cc(Cl)c1OCc1cccc(Br)c1,8%,0%,6%,0%,-1%,/,/,/
Cc1cccc(N=C2Sc3nc4c(C)c(C)ccc4cc3CN2CCN2CCOCC2)c1,?,5%,?,9.2µM*,3%[1.84 µM],8,5%,11µM*
Cc1cc2c(s1)c1cnn(Cc3ccc4ccccc4c3)c(=O)c1n2C,/,/,16%,/,-3%,/,/,/
O=C1COc2ccc(-c3csc(=Nc4ccc(OC(F)F)cc4)n3CC3CCCO3)cc2N1 (stereo not drawn),1%,2%,?,?,?,/,/,/
CC(C)CCNC(=O)C(c1ccc(O)cc1)N(C(=O)C1COc2ccccc2O1)c1cccc(O)c1 (stereo not drawn),?,3%,?,?,-7%,6,14%,?
CCc1ccc(NC(=O)Cn2c(=O)n(Cc3ccccc3)c(=O)c3oc4ccccc4c32)cc1,12%,0%,7%,/,4%,/,/,/
O=C(c1ccc([N+](=O)[O-])cc1)N1CCN(Cc2ccccc2)CC1,2%,-1%,3%,-1%,0%,/,/,/
CC(C)(C)c1cc(-c2ccccc2)no1,9%,0%,5%,?,-2%,/,/,/
O=C(c1ccco1)N1CCN(c2c(-c3ccccc3)c3cc(Cl)ccc3[nH]c2=O)CC1,?,4%,?,?,?,-7,-2%,22µM*
